Tau fibril FP – inhibitors of human tau fibril formation; P10636; K18 P301L tau heparin fibrillization, Alexa594 FP, 6 h; Potency, µM (highest dose often 57.7 µM), inactives show at the highest dose activity, negative = inhibition, usual class: inhibitors; 280,000 compounds, 0.39% hits; AID 1468; note: potency is the fitted concentration of half-maximal effect; nearly all actives have a fitted effect of over 55% in size
Target sequence (P10636 561-689 P618L limits assumed): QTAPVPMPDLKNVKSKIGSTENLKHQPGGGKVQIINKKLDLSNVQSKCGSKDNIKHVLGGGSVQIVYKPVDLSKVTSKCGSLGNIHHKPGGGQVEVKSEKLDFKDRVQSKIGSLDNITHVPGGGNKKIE
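Recombinant K18 P301L […], labeled with Alexa 594 at 0.24 uM over 15 uM unlabeled; heparin inducer 20 uM final; 37 C, 6 hr; FP endpoint.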
Tau fluor counter – counter-screen for tau fibril formation inhibitors | tau K18 P301L Alexa594 fluorescence, heparin fibrillization | Potency, µM (top dose mostly 57.7 µM), inactives show at the top dose activity change, negative = decrease | 280,000 compounds, 0.93% hits; note: potency is the fitted concentration of half-maximal effect; nearly all actives have a fitted effect of over 55% in size
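Human K18 P301L tau (15 uM unlabeled plus 0.24 uM Alexa 594-labeled, final) in 100 mM sodium acetate pH 7 was mixed with compound and 20 uM heparin and incubated 6 hr at 37 C.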
Sfp inh – inhibitors of Bacillus subtilis Sfp phosphopantetheinyl transferase | Biochemical Sfp PPTase activity, qHTS | AID 1490 | Q9F4F7 | 310,000 compounds, 3.5% hits | Potency, µM, for the others: largest response in the series, negative = inhibition, most hits filed as inhibitors;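 note: the enzyme is Sfp with the accession as filed and its product quenches rhodamine fluorescence; potency is the fitted concentration of half-maximal effect; 0% = enzyme reaction without inhibitor and -100% = no enzyme wells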
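Compounds were incubated with enzyme (final 15 nM) for 15 min at room temperature before substrate addition started the reaction. Fluorescence at 525 nm excitation, 598 nm emission was recorded immediately and after 30 minutes.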
Coupling enz – inhibits coupling enzyme system, counter-screen for aldolase hits; coupling enzyme system counterscreen, AmpLite Red fluorescence; activity change, negative = inhibition, % at 58.2 µM, hits read low; AID 2472; 290,000 compounds, 0.67% hits; in the data active = activity change below about -30%
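Fluorescence at 525 nm excitation and 598 nm emission measured inhibition of the coupled detection system without aldolase. Compounds (at 57.5 uM final) were preincubated 10 min at room temperature with coupling enzyme reagent before a 20 min substrate/AmpLite Red step.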
Tau ThT inhib – tau fibrillization inhibition (ThT binding). P10636. recombinant tau K18 P301L (four-repeat tau fragment), heparin-induced fibrillization, ThT fluorescence. Potency, µM (titrated, usually from 57.4 µM), for inactives: at the top dose activity, negative = inhibition, hits mostly inhibitors. 270,000 compounds, 2.1% hits; note: potency is the fitted concentration of half-maximal effect; nearly all actives have a fitted effect of over 55% in size
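Recombinant human tau K18 fragment […] carrying P301L, 15 uM unlabeled plus 0.24 uM Alexa 594-labeled, was fibrillized with 20 uM heparin in 100 mM sodium acetate pH 7 for 6 hr at 37 C; 30 uM ThT fluorescence read after 1 hr.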
Active calls of the source: *; u = inconclusive; x = no result given; [ ] = dose if it differs, or a comment. The list is not random: actives were taken first. Their share in the collection is about 5.2%. Unless noted, calls come from the whole dose curve; as a rule, active = well fitted curve in the direction sought with a large enough effect; inconclusive = small, poorly fitted or top-dose-only effect, or another doubt; inactive = no such curve, though single readings can be large; an effect the other way counts as inactive or inconclusive. Unless noted, % is set by controls: 0 for no effect and ±100 for the full control effect.

SMILES	Tau fibril FP	Tau fluor counter	Sfp inh	Coupling enz	Tau ThT inhib
O=C(N/N=C/c1cn(Cc2ccccc2)c2ccccc12)c1ccncc1	14.1%	25.1µM*[quencher]	-5.8%	-0.5	u
COc1cccc(C2C(C#N)=C(N)Oc3cc(C)n(Cc4ccccn4)c(=O)c32)c1OC (stereo not drawn)	-3.1%	-10.4%	11.1%	3.2	-3.5%
COc1ccc(Cl)cc1NC(=O)c1c(NCc2cccnc2)sc2c1CCCC2	-11.1%	u	x	x	17.8µM*
Cc1cc2cc(CN(Cc3nnnn3C3CCCCC3)CC3CCCO3)c(=O)[nH]c2cc1C (stereo not drawn)	1.1%	8.8%	50.1µM*	-5.6	0.1%
CSC1=C(C#N)C(c2ccccc2)C(C(C)=O)=C(C)N1 (stereo not drawn)	-1.2%	10.1%	18.6%	0.9	9.3%
COCCNC(=O)Cn1cc(/C=N/NC(=O)c2ccc(Oc3ccc(O)cc3)cc2)c2ccccc21	15.7%	17.8µM*[quencher]	17.7%	-0.4	u
Cc1ccc(-n2ncc(C(=O)Nc3ccc4c(c3)OCCO4)c2C2CCN(C(=O)OC(C)(C)C)CC2)cc1C	7.9%	u	x	x	-16.7%
Cn1c(=S)[nH]c2ccccc21	-11.6%	-9.5%	-2.6%	-0.3	-15.0%
O=C(NC(=S)N1CCCc2ccccc21)c1ccccc1	8.9%	-19.6%	-1.4%	-5.1	u
CNC(=S)/N=C(/Nc1ccccc1)c1ccccc1	-6.8%	-3.3%	-85.4%	1.7	-2.5%
Cc1c(O)ccc2c(CN3CCN(Cc4ccccc4)CC3)cc(=O)oc12	x	x	9.2%	1.9	x
CC(C)(C)N1C(=O)[C@@H]2[C@H]3C(=CC[C@H]2C1=O)C(=O)[C@H]1O[C@H]1[C@H]3O	u	-12.0%[11.6 µM]	-15.6%	0.2	u
Cc1cc(/C=N/NC(=O)C(O)(c2ccccc2)c2ccccc2)c(C)n1-c1ccccc1	2.4%	4.7%	-9.1%	-6.0	7.4%
CCN(CC)c1cc(C)c2cc(NC(=O)c3cccc(OC)c3OC)ccc2n1	14.4%	u	x	x	u
CN(C)c1ccc(C2NCCS2)cc1 (stereo not drawn)	u	-15.3%	-2.1%	-0.8	28.2µM*
N#CC1=C2SCN(Cc3ccccc3)CN2C(=O)CC1c1ccc2c(c1)OCO2 (stereo not drawn)	u	-22.6%	1.78µM*	-31.8*	20µM*
CCNC(=S)N(CCc1c(C)[nH]c2ccc(Cl)cc12)Cc1ccco1	u	12.6µM*[quencher]	21.4%	-1.5	-17.0%
CC(=O)Nc1ccc(Nc2cc(C)nc3c(-c4ccccc4)cnn23)cc1	14.3%	15.8µM*[quencher]	-0.7%	0.6	u
O=C(NNc1nc2ccccc2s1)Nc1ccc(F)cc1	8.7%	-11.9%	100µM*	-3.6	u
C#CCOc1ccccc1CNC1CCN(Cc2ccccc2)CC1	x	x	79.4µM*	-0.9	x
CCOc1cc(/C=C2/NC(=S)NC2=O)ccc1OCc1ccc([N+](=O)[O-])cc1	-0.7%	-16.8%	-18.9%	2.9	u
COc1cc2c(cc1N/C=C(\C#N)c1nc(-c3ccccc3)cs1)oc1ccccc12	2.6%	-17.4%	14.3%	5.9	-15.0%
CC(C)(C)c1cc[n+](C2=C([O-])c3ccccc3C(=O)/C2=N\S(=O)(=O)c2ccccc2)cc1	u	u	-11.8%	-59.7*	15.8µM*
Cc1ccc(Nc2nc(-c3sc(NC(=O)c4cccc(Cl)c4)nc3C)cs2)cc1	u	u	-2.5%	-2.3	u
Cc1sc(/C=C2\C(=O)ON=C2c2ccccc2)cc1Br	-4.2%	-3.9%	11.3%	8.6	-7.9%
SMILES	Tau fibril FP	Tau fluor counter	Sfp inh	Coupling enz	Tau ThT inhib
CC(C)(C)OC(=O)[C@H](Cc1ccccc1)NC(=O)c1nc[nH]c1C(=O)N[C@@H](Cc1ccccc1)C(=O)OC(C)(C)C	u	-18.7%	19.0%	-10.6	-6.1%
CCN=c1scc(-c2ccco2)n1/N=C/c1ccc(OC)c(O)c1	u	15.8µM*[quencher]	50.1µM*	-1.6	10µM*
Cc1ccc(-n2cc(CN(C)Cc3ncc[nH]3)c(-c3cccc(C)c3)n2)cc1	-2.4%	10.4%	56.2µM*	-19.3	12.1%
COC(=O)CN1C(=O)C(C)(C)c2cc(S(=O)(=O)Nc3ccc(Br)cc3F)ccc21	-7.2%	-13.0%	x	x	3.3%
O=c1c2cc(N3CCOCC3)ccc2[nH]c(=S)n1Cc1ccco1	u	u	7.94µM*	-28.2	u
O=C(CSc1ncn[nH]1)c1ccccc1	-12.4%	-3.7%	56.2µM*	0.9	-10.0%
O=C(Nc1ccc(O)cc1)C1CC=CCC1 (stereo not drawn)	u	28.2µM*[quencher]	-4.5%	-8.7	25.1µM*
COc1ccc2c(c1)c1c(c(=O)n(-c3ccccc3C)c(=O)n1CC(=O)NCc1ccc(C)cc1)n2C	-3.4%	-25.2%	x	x	-7.4%
COc1ccc(-c2cc(C(=O)N3CCN(c4ccccc4)CC3)c3ccccc3n2)cc1OC	14.8%	-20.9%	6.5%	0.3	-17.6%
C=CC1=C2C=C(C3CC3)N(CCCOC(C)C)C=C2C(=O)C(C)(OC(=O)c2ccco2)C1=O (stereo not drawn)	-4.0%[11.6 µM]	-4.9%[11.6 µM]	-26.1%	-32.4*	-12.3%[11.5 µM]
Cc1ccc(CN(C(=O)c2ccc(C(C)(C)C)cc2)c2ccccn2)o1	3.1%	2.8%	x	x	-5.4%
COC(=O)CSc1ncc2c(n1)-c1ccccc1N(Cc1ccc(Cl)cc1)S2(=O)=O	-8.5%	-17.8%	x	x	-3.1%
c1ccc(CC2CCN(C3=Nc4cccc5cccc3c45)CC2)cc1	2.7%	-11.8%	u	-6.1	u
CCC(C)C(N)C(=O)O (stereo not drawn)	x	x	13.7%	x	x
COc1ccc(Cn2c3nc4ccccc4nc3c3c(=O)n(Cc4ccco4)cnc32)cc1	-16.8%	-18.1%	4.47µM*	-2.9	u
C=CCC(Nc1ccccc1)C12C=CC(O1)C(C(=O)OC)=C2C(=O)OC (stereo not drawn)	-1.3%	-29.8%	-0.2%	2.0	7.94µM*
C[C@@H](NCc1cc(Br)cc2[nH]c(=O)c(=O)[nH]c12)P(=O)(O)O	-1.9%	-2.9%	u	-4.4	-5.3%
COCCNC(=S)N(CCc1c(C)[nH]c2ccccc12)Cc1ccco1	u	u	17.3%	-2.3	-13.2%
CCn1c(=O)c(C(=O)CN(C)Cc2cccc(OC)c2OC)c(N)n(Cc2ccccc2)c1=O	7.1%	3.8%	63.1µM*	-2.6	-1.8%
CCC(=O)N1N=C(c2ccc(C)o2)CC1c1ccc(Br)cc1 (stereo not drawn)	u	-7.7%	50.1µM*	2.9	-9.3%
COc1cc(C(=S)N2CCOCC2)cc(OC)c1OS(=O)(=O)c1ccc(Cl)cc1	x	x	44.7µM*	-0.3	x
O=c1c(N2CCc3ccccc3C2)csc2ccccc12	0.1%	-20.9%	x	x	14.1µM*
COc1ccccc1CNC(=O)CCNS(=O)(=O)c1ccc2c(c1)CCCC(=O)N2	-19.1%	-9.0%	x	x	-1.4%
CS(=O)(=O)Nc1ccc(C2=NN(S(=O)(=O)c3ccc(F)cc3)C(c3ccco3)C2)cc1 (stereo not drawn)	-4.9%	u	50.1µM*	-4.0	-12.1%
Fc1ccccc1/C=N/n1cc(-c2ccccc2)[nH]c1=S	6.5%	u	89.1µM*	4.8	u
CNC(=S)N(CCc1c(C)[nH]c2ccc(Cl)cc12)Cc1cc(OC)c(OC)c(OC)c1	-4.3%	-5.7%	0.5%	1.5	-3.7%

Bioassay records (PubChem)
